Results taken from the supplement of paper PMC4022240.
± gives the standard deviation.

Experiments:
Experiment in all cases: peptide microarray binding signal (635 nm), min-max normalized on array (fraction of array maximum); higher = stronger binding
Details in all cases: peptide region: H3 1-13
[1] = target: T1, HaloTag-ATRX ADD domain (163-292)
T1 chain: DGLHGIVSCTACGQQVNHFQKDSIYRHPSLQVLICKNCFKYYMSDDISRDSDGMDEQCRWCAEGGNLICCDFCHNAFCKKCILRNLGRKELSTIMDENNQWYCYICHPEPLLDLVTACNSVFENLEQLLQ
Method: (§1)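 Histone 13-mer peptides were synthesized as cellulose conjugates with a C-terminal 20-atom PEG linker and printed in triplicate on nitrocellulose. The sequence given is the unmodified backbone; PTMs (Kme1/2/3, Kac, Sph/Tph, Rme/Rme2a/Rme2s, Rcit) are listed in the label and the 'peptide modifications' condition. Slides were probed at 4 °C for 1 h with biotin-labelled (HQ)5-HaloTag reader fusions (ATRX-ADD, ING2-PHD) then streptavidin-Alexa647, or with rabbit histone antibodies then anti-rabbit Alexa647. The mean 635 nm signal of the triplicate spots was scaled 0-1 between the lowest and highest values on each array.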

[2] = target: HaloTag-ING2 PHD (mouse Ing2 200-280)
Method: as §1

[3] = target: anti-H3K4me3 antibody ab8580
Method: as §1

[4] = target: anti-H3K9me3 antibody ab8898
Method: as §1

[5] = peptide modifications: H3K4me3 H3K9me2, binder concentration: 1:2,000 dilution
[6] = peptide modifications: H3K4me3 H3K9me2, binder concentration: 1:10,000 dilution
[7] = peptide modifications: H3K9me1, binder concentration: 1:2,000 dilution
[8] = peptide modifications: H3K9me1, binder concentration: 1:10,000 dilution
[9] = peptide modifications: H3K4me3, binder concentration: 1:2,000 dilution
[10] = peptide modifications: H3K4me3, binder concentration: 1:10,000 dilution
[11] = peptide modifications: H3K4me3 H3K9me3, binder concentration: 1:2,000 dilution
[12] = peptide modifications: H3K4me3 H3K9me3, binder concentration: 1:10,000 dilution
[13] = peptide modifications: H3K4me3 H3T6ph, binder concentration: 1:2,000 dilution
[14] = peptide modifications: H3K4me3 H3T6ph, binder concentration: 1:10,000 dilution

Binder: ARTKQTARKSTGG [H3 1-13 A R T Kme3 Q T A R Kme2 S T G G]
- peptide microarray binding signal ([1]; peptide modifications: H3K4me3 H3K9me2, binder concentration: 50 nM): 0.0174 ± 0.00053
- peptide microarray binding signal ([1]; peptide modifications: H3K4me3 H3K9me2, binder concentration: 500 nM): 0.0402 ± 0.003
- peptide microarray binding signal ([2]; peptide modifications: H3K4me3 H3K9me2, binder concentration: 10 nM): 0.735 ± 0.11
- peptide microarray binding signal ([2]; peptide modifications: H3K4me3 H3K9me2, binder concentration: 100 nM): 0.869 ± 0.12
- peptide microarray binding signal [3, 5]: 0.929 ± 0.063
- peptide microarray binding signal [3, 6]: 0.889 ± 0.23
- peptide microarray binding signal [4, 5]: 0.11 ± 0.025
- peptide microarray binding signal [4, 6]: 0.0347 ± 0.004

Binder: ARTKQTARKSTGG [H3 1-13 A R T K Q T A R Kme S T G G]
- peptide microarray binding signal ([1]; peptide modifications: H3K9me1, binder concentration: 50 nM): 0.0276 ± 0.00028
- peptide microarray binding signal ([1]; peptide modifications: H3K9me1, binder concentration: 500 nM): 0.0642 ± 0.0027
- peptide microarray binding signal ([2]; peptide modifications: H3K9me1, binder concentration: 10 nM): 0.0068 ± 0.00044
- peptide microarray binding signal ([2]; peptide modifications: H3K9me1, binder concentration: 100 nM): 0.0424 ± 0.0055
- peptide microarray binding signal [3, 7]: 0.00068 ± 2.9e-05
- peptide microarray binding signal [3, 8]: 0.000628 ± 6.7e-06
- peptide microarray binding signal [4, 7]: 0.00122 ± 7.3e-05
- peptide microarray binding signal [4, 8]: 0.00098 ± 4.6e-05

Binder: ARTKQTARKSTGG [H3 1-13 A R T Kme3 Q T A R K S T G G]
- peptide microarray binding signal ([1]; peptide modifications: H3K4me3, binder concentration: 50 nM): 0.00868 ± 0.00032
- peptide microarray binding signal ([1]; peptide modifications: H3K4me3, binder concentration: 500 nM): 0.0201 ± 0.0038
- peptide microarray binding signal ([2]; peptide modifications: H3K4me3, binder concentration: 10 nM): 0.383 ± 0.2
- peptide microarray binding signal ([2]; peptide modifications: H3K4me3, binder concentration: 100 nM): 0.232 ± 0.072
- peptide microarray binding signal [3, 9]: 0.596 ± 0.33
- peptide microarray binding signal [3, 10]: 0.549 ± 0.54
- peptide microarray binding signal [4, 9]: 0.0584 ± 0.025
- peptide microarray binding signal [4, 10]: 0.0227 ± 0.011

Binder: ARTKQTARKSTGG [H3 1-13 A R T Kme3 Q T A R Kme3 S T G G]
- peptide microarray binding signal ([1]; peptide modifications: H3K4me3 H3K9me3, binder concentration: 50 nM): 0.0752 ± 0.0036
- peptide microarray binding signal ([1]; peptide modifications: H3K4me3 H3K9me3, binder concentration: 500 nM): 0.159 ± 0.022
- peptide microarray binding signal ([2]; peptide modifications: H3K4me3 H3K9me3, binder concentration: 10 nM): 0.582 ± 0.018
- peptide microarray binding signal ([2]; peptide modifications: H3K4me3 H3K9me3, binder concentration: 100 nM): 0.742 ± 0.14
- peptide microarray binding signal [3, 11]: 1 ± 0.19
- peptide microarray binding signal [3, 12]: 1 ± 0.19
- peptide microarray binding signal [4, 11]: 0.46 ± 0.11
- peptide microarray binding signal [4, 12]: 0.321 ± 0.037

Binder: ARTKQTARKSTGG [H3 1-13 A R T Kme3 Q Tph A R K S T G G]
- peptide microarray binding signal ([1]; peptide modifications: H3K4me3 H3T6ph, binder concentration: 50 nM): 0.00724 ± 0.0003
- peptide microarray binding signal ([1]; peptide modifications: H3K4me3 H3T6ph, binder concentration: 500 nM): 0.0154 ± 0.0024
- peptide microarray binding signal ([2]; peptide modifications: H3K4me3 H3T6ph, binder concentration: 10 nM): 0.169 ± 0.048
- peptide microarray binding signal ([2]; peptide modifications: H3K4me3 H3T6ph, binder concentration: 100 nM): 0.484 ± 0.12
- peptide microarray binding signal [3, 13]: 0.323 ± 0.064
- peptide microarray binding signal [3, 14]: 0.404 ± 0.061
- peptide microarray binding signal [4, 13]: 0.0262 ± 0.0036
- peptide microarray binding signal [4, 14]: 0.00865 ± 0.0019
